Laboratory results published in the supplement of paper PMC4166925.
± gives the standard deviation of the averaged measurements. Over roughly 33,000 sequences, “E-score (dimensionless, -0.5 to 0.5)” has its median near -0.046; the highest 2% begin near 0.36. The sample as a whole holds a higher share of the highest values than the screen did.

tested on: T1, SpTbr T-box DNA-binding domain (GST fusion); assay: PBM E-score of 8-mer (E-score (dimensionless, -0.5 to 0.5)); Tbr is Tbrain of the sea star Patiria miniata (Pm) or the sea urchin Strongylocentrotus purpuratus (Sp); higher = stronger binding preference; conditions: the construct has about 5 more residues each side
T1 sequence: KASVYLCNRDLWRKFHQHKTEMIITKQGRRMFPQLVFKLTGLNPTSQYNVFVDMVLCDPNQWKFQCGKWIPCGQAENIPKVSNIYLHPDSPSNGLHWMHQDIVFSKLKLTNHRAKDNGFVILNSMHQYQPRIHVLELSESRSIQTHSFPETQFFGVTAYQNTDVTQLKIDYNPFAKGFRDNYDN
Description: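 Universal protein-binding microarray (Agilent AMADID 016060, 60-bp probes with a 35-bp variable region) incubated with 200 nM GST-fused Strongylocentrotus purpuratus Tbr T-box DNA-binding domain (residues 362-554) in PBS pH 7.5. Scored for every ungapped 8-mer (given with its reverse complement) as E-score (range -0.5 to 0.5; >0.45 counts as bound) and Z-score of median probe intensity. Two replicate arrays (datasets 1 and 2).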
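Further: protein at 200 nM in PBS on universal double-stranded arrays.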

Sequence | PBM E-score of 8-mer
CCACCTGA | 0.148 ± 0.02
GGTTGCGA | 0.266 ± 0.015
GTCGTCAC | 0.337 ± 0.025
CTGTGTCA | 0.247 ± 0.015
ACGTGTTC | 0.1884 ± 0.00041
GGGTGTTA | 0.463 ± 0.0026
ACACGTCG | 0.372 ± 0.0071
ACGCGCGA | 0.393 ± 0.023
GCTGTTAA | 0.162 ± 0.0053
ATCGCAAG | 0.177 ± 0.03
CTTGACCC | -0.308 ± 0.038
TAGTGCAA | 0.247 ± 0.024
CTTCGCAC | 0.461 ± 0.015
AACTGTGG | 0.128 ± 0.0018
GAGTGTAC | -0.0659 ± 0.019
AGACACCC | 0.156 ± 0.041
CGTTCGCA | 0.411 ± 0.0075
ATTTGTGG | 0.075 ± 0.012
CGCCCGTC | 0.0569 ± 0.029
CACCTCGG | 0.402 ± 0.0072
AACGCATA | 0.0089 ± 0.0093
AGTGTGGC | 0.33 ± 0.014
AGACACCT | 0.4345 ± 0.003
GGTGTGTA | 0.356 ± 0.008
AGAGGGCC | -0.194 ± 0.097

Sequence | PBM E-score of 8-mer
AGTTGCTA | 0.239 ± 0.042
ACCAACAC | 0.273 ± 0.0089
AGCATTAT | 0.00754 ± 0.061
AAAGTAGA | -0.0436 ± 0.055
CGTAACAC | 0.3104 ± 0.0022
CTTCTAAC | 0.16 ± 0.038
CGATGTGA | 0.183 ± 0.017
AGTTGTGA | 0.407 ± 0.0049
AGGTGCCC | 0.00863 ± 0.0099
ACACCCGA | 0.41 ± 0.0072
ATGCGATA | 0.0476 ± 0.028
AGCATCTG | -0.116 ± 0.028
CAAGTGTG | 0.453 ± 0.0056
CTAGTTTC | -0.105 ± 0.053
GTGCGACA | 0.398 ± 0.012
ATTCGCAA | 0.29 ± 0.016
AGCAAGAT | -0.0318 ± 0.027
AGGTGTTC | 0.3819 ± 0.00093
CTTCCTCC | -0.204 ± 0.065
GATGTGAC | 0.273 ± 0.019
AGATATTC | -0.243 ± 0.033
AGGTGTCC | 0.428 ± 0.0068
AATGTGCG | 0.3287 ± 0.0028
GAGGTGAA | 0.198 ± 0.0028
TGTGGTAA | 0.133 ± 0.02

Sequence | PBM E-score of 8-mer
AGAGAGAG | 0.0384 ± 0.024
CACACCGG | 0.175 ± 0.059
TCCACGGA | -0.0375 ± 0.11
AACACCTT | 0.479 ± 0.0049
CGCGAAAC | 0.344 ± 0.0048
CTTGACAC | 0.436 ± 0.0093
CCACTTGC | 0.192 ± 0.049
CAAAGGTG | 0.3923 ± 0.00076
AAGTGGTG | 0.205 ± 0.007
AACACTTG | 0.3953 ± 0.0019
AGCAAAGC | -0.0455 ± 0.048
AGTGATAA | 0.278 ± 0.067
AGTGAGGA | 0.246 ± 0.028
CATGAAAC | -0.146 ± 0.031
ACTCTCTC | 0.0136 ± 0.068
TAACCGAA | -0.212 ± 0.034
CTATCCTA | -0.171 ± 0.0083
AACTGACT | -0.141 ± 0.043
ACACACAT | 0.328 ± 0.0053
GACACCAA | 0.327 ± 0.024
AGTGTGAG | 0.4646 ± 0.0021
ACGCTGAG | -0.115 ± 0.075
GCAAGAGC | -0.0244 ± 0.092
ATCCAGAG | -0.25 ± 0.021
CAATACTG | -0.127 ± 0.0078

Sequence | PBM E-score of 8-mer
CGTGACAG | 0.217 ± 0.019
ACTTAATG | -0.1 ± 0.055
CAGTGACA | 0.329 ± 0.0062
GGGTGTAA | 0.386 ± 0.0076
CTGCGAGA | 0.185 ± 0.0098
AGGGCTGG | -0.253 ± 0.011
CCTTCACG | 0.278 ± 0.019
ACACTTTA | 0.324 ± 0.043
CCGGTGTA | 0.115 ± 0.037
GGACACAC | 0.0866 ± 0.0081
GGTGGGGA | 0.248 ± 0.033
AACTGTGA | 0.376 ± 0.011
CGTGTTAG | 0.332 ± 0.015
ATCCTGCC | -0.182 ± 0.054
AGCCGTCG | 0.0127 ± 0.019
AATTGGAC | -0.187 ± 0.049
AAACTTCT | -0.146 ± 0.1
ACATGGCA | -0.0601 ± 0.028
AGGTGGTA | 0.405 ± 0.011
GGTGGCAC | 0.3544 ± 0.0029
CACGTGTC | 0.391 ± 0.014
CTGATGCA | 0.0385 ± 0.021
AACCACGT | -0.161 ± 0.017
CCTCCTCA | 0.0831 ± 0.027
CAGCGCAA | -0.0911 ± 0.0026

Sequence | PBM E-score of 8-mer
AAATGTGG | 0.114 ± 0.01
CACCTTGC | 0.389 ± 0.013
CCACTTCA | 0.108 ± 0.019
TACCTCTA | -0.164 ± 0.002
CGTGCGAG | 0.373 ± 0.018
AACACGTA | 0.317 ± 0.018
TCCTCACA | 0.3492 ± 0.0024
CACCTGGA | 0.297 ± 0.025
ACTTGTCA | 0.4189 ± 0.00086
CGTGACAC | 0.38 ± 0.015
GCATGGGC | -0.0364 ± 0.0065
AGGGTGCA | 0.188 ± 0.025
AAGTTTGA | -0.0385 ± 0.021
GACGCCTC | 0.328 ± 0.017
CGTGTTTA | 0.123 ± 0.047
GTAGAGAC | -0.094 ± 0.029
CTCGTCAC | 0.389 ± 0.024
ACTTGAGG | -0.00245 ± 0.078
AATTCACA | 0.297 ± 0.035
GCTCGCAA | 0.224 ± 0.021
ACGTGGGA | 0.203 ± 0.026
ACCCATTC | -0.15 ± 0.062
GTTGTTAA | 0.339 ± 0.034
ACACCTGT | 0.4669 ± 0.0038
GATCGGAC | -0.287 ± 0.013

Sequence | PBM E-score of 8-mer
CACCTGAA | 0.29 ± 0.0089
CCCAACTA | -0.164 ± 0.083
CACTCAGG | -0.0871 ± 0.041
CCAGCGCG | 0.0431 ± 0.073
CAAGCTAC | -0.147 ± 0.014
GCGCGCGC | 0.0386 ± 0.035
AGCAGGTC | -0.0223 ± 0.011
GCTGAGAA | 0.26 ± 0.048
TCACACAA | 0.435 ± 0.0069
GGGTGCTA | 0.397 ± 0.0085
TATTCGAA | -0.0307 ± 0.088
AGGCCAAC | -0.0875 ± 0.028
CCTCACAC | 0.4723 ± 0.0005
ATAGGCTC | -0.167 ± 0.02
AGCGTGTC | 0.152 ± 0.072
ATGGTGTA | 0.127 ± 0.015
CAAGTTCG | 0.0356 ± 0.0073
CACTCGGC | 0.143 ± 0.021
GGCACCGA | -0.122 ± 0.1
TTGTCAAA | 0.0897 ± 0.09
ATCGCACC | 0.47 ± 0.006
AACACGCT | 0.185 ± 0.073
CACACCCA | 0.421 ± 0.02
ACACCTGG | 0.44 ± 0.029
ACACCTAG | 0.444 ± 0.0087

Sequence | PBM E-score of 8-mer
AGCACCGG | -0.0409 ± 0.027
CCCGACAG | 0.0718 ± 0.038
ATCTCGGA | -0.276 ± 0.03
CGTTGGGC | -0.255 ± 0.022
CATGCTAA | 0.0578 ± 0.029
GACAATCC | 0.0693 ± 0.021
GTTCGCGA | 0.389 ± 0.0052
CCGCACCA | 0.186 ± 0.032
ACCGACAT | -0.042 ± 0.038
CAGATGCG | -0.139 ± 0.019
AAGAATGT | -0.0437 ± 0.045
CGTGTGGA | 0.306 ± 0.0073
AGCAGAGA | -0.259 ± 0.039
AACGCATG | 0.0228 ± 0.0081
AAACAGCT | 0.0803 ± 0.013
ACGTGTGA | 0.4797 ± 0.0017
GACAATTA | 0.029 ± 0.11
AATAGGTG | 0.374 ± 0.03
GCTAACCC | 0.04 ± 0.097
GATTCACC | -0.0546 ± 0.0018
TGTTTCAA | -0.0693 ± 0.047
AATGGATC | -0.0632 ± 0.037
